Assay results: the supplement of paper PMC10849652
The full data set covers some 7,900 targets. This sample favours those with a hit. About 0.6% of all pairs of compound and target were hits.

The targets below were run with c1cn2cc(-c3ccc4cn[nH]c4c3)nc(Nc3ccc(N4CCOCC4)cc3)c2n1 [entospletinib] (assay: log2 fold change, soluble protein after heating vs DMSO (PISA); higher = thermal stabilisation; K562 cells, 10 uM, 30 min; active = over 0.2 and 3.5 SD of the protein, either way, in both replicates (recomputed)).
Outline: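 Soluble protein was quantified by TMTpro 16plex LC-MS/MS after channel sums were equalised. It was obtained as the supernatant after 21,000xg for 90 min from pooled aliquots of K562 cells (2×10^6 cells/mL, 10 μM compound, 30 min) heated for 3 min across 48°C-58°C and extracted in PBS with 0.5% NP-40 at 4°C. Thermal stability values are relative to control samples and come from duplicates. They are given as log2 fold changes.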

Sequence of UniProt O60763 (O60763 whole entry, looked up): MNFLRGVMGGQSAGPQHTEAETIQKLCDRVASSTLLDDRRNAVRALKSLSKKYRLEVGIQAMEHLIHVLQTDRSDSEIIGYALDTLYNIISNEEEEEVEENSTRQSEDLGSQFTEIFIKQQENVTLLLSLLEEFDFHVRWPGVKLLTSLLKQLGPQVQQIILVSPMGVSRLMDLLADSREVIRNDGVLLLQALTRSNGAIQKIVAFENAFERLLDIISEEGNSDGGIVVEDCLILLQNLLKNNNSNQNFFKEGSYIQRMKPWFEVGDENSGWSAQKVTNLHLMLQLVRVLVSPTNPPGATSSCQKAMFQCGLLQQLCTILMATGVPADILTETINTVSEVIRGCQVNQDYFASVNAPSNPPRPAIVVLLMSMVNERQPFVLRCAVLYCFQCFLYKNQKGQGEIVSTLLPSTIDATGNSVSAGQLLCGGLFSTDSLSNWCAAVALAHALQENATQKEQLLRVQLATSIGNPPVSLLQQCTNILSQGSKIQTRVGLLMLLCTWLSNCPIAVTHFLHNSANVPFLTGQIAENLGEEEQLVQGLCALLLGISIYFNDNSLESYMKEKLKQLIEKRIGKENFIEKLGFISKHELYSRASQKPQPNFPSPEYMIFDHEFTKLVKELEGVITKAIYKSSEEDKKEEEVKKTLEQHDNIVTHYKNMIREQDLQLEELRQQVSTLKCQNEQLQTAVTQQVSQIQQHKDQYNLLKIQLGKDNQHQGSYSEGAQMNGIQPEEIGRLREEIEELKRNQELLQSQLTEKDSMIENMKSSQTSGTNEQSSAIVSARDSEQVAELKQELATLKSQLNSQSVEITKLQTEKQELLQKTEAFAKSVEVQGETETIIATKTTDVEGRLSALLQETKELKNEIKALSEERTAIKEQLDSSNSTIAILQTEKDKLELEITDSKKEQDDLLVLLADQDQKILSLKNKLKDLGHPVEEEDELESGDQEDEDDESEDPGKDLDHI
Sequence of UniProt O14773 (O14773 whole entry, looked up): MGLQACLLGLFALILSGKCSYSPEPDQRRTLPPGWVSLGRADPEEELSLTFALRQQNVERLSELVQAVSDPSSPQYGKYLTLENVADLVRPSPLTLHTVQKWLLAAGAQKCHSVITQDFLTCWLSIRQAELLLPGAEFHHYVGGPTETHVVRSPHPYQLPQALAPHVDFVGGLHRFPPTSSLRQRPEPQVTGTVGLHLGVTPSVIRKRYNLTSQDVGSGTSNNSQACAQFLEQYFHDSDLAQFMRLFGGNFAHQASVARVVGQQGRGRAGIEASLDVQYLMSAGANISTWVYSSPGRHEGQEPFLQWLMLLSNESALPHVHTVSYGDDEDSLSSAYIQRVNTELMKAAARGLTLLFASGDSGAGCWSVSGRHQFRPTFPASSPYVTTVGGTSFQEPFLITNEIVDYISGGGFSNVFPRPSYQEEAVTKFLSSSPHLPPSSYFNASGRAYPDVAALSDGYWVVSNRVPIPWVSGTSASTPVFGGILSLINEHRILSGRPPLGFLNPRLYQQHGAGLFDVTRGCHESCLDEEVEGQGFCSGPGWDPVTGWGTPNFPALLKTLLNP
Sequence of UniProt Q9NQW7 (Q9NQW7 whole entry, looked up): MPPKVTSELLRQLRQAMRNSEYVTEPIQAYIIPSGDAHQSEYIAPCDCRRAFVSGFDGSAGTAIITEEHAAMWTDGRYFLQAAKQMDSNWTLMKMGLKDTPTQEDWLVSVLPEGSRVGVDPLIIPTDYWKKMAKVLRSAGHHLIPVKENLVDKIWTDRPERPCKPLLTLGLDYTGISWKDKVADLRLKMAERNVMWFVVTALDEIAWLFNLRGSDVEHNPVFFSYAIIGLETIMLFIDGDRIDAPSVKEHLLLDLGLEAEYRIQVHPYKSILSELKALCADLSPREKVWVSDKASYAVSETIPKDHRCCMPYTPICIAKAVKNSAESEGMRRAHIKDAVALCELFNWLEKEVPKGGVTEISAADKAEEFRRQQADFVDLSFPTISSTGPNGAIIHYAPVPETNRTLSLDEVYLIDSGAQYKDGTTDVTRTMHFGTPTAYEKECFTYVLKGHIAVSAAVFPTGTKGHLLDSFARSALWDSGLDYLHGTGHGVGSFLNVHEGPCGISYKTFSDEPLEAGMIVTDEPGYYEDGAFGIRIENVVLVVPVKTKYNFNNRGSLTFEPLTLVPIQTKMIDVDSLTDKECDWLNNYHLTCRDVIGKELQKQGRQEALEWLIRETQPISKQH
Sequence of UniProt Q5VZI3 (Q5VZI3 whole entry, looked up): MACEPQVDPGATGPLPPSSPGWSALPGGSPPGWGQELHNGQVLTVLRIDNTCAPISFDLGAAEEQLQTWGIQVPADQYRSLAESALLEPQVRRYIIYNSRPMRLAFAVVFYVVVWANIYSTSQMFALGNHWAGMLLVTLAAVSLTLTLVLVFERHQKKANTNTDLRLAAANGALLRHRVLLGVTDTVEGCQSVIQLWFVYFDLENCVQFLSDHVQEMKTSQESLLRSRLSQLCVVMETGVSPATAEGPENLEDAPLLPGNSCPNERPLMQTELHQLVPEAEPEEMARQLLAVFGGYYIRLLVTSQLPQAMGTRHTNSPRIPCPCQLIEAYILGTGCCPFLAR
Sequence of UniProt Q9H4I3 (Q9H4I3 whole entry, looked up): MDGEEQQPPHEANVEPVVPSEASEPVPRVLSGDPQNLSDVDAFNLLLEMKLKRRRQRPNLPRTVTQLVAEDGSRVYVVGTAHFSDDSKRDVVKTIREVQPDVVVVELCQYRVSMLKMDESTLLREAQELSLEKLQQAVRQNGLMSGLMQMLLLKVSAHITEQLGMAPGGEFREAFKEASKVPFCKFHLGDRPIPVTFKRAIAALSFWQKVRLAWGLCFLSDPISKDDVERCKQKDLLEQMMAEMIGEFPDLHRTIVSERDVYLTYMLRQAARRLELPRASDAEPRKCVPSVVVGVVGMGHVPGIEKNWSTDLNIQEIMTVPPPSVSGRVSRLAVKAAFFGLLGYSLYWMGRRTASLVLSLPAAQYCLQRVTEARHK
Sequence of UniProt Q9Y4E8 (Q9Y4E8 whole entry, looked up): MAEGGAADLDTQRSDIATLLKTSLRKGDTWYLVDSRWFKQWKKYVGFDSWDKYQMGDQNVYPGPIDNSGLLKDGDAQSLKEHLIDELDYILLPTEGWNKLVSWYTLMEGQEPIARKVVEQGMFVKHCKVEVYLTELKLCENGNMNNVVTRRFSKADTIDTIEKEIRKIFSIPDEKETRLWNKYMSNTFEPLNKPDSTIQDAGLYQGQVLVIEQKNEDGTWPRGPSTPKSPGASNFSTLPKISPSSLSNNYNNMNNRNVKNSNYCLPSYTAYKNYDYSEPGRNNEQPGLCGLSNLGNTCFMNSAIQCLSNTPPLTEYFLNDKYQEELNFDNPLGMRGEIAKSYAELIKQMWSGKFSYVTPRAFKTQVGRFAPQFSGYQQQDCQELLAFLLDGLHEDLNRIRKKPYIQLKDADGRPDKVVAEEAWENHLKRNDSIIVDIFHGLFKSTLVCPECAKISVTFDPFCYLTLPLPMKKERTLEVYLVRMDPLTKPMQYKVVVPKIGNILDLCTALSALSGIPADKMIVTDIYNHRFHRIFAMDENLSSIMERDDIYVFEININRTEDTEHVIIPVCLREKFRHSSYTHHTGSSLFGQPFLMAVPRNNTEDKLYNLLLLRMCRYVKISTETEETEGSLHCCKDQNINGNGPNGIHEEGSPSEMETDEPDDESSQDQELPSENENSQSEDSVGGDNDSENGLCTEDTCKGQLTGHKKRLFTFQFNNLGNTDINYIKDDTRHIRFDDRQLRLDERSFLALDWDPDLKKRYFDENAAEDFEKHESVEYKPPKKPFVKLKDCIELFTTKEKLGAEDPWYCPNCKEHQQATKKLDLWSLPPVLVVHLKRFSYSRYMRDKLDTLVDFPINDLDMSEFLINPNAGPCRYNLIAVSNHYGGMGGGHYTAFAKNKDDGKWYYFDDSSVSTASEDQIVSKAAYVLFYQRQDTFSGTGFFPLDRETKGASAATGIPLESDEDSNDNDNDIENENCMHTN
Sequence of UniProt P26368 (P26368 whole entry, looked up): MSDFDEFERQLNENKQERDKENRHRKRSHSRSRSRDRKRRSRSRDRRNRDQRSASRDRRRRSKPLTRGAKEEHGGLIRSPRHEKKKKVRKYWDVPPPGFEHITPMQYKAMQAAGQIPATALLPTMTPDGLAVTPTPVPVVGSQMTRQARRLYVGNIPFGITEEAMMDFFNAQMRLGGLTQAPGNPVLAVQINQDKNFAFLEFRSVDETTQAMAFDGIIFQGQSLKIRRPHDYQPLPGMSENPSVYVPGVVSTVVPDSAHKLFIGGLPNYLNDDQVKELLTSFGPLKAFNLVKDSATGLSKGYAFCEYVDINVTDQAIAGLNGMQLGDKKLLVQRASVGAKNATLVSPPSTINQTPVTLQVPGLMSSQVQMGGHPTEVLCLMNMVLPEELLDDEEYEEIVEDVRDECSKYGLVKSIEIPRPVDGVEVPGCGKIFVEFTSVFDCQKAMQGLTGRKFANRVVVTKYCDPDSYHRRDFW
Sequence of UniProt Q9UDW1 (Q9UDW1 whole entry, looked up): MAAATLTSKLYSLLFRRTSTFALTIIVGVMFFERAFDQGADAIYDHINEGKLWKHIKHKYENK
Sequence of UniProt Q8NDZ6 (Q8NDZ6 whole entry, looked up): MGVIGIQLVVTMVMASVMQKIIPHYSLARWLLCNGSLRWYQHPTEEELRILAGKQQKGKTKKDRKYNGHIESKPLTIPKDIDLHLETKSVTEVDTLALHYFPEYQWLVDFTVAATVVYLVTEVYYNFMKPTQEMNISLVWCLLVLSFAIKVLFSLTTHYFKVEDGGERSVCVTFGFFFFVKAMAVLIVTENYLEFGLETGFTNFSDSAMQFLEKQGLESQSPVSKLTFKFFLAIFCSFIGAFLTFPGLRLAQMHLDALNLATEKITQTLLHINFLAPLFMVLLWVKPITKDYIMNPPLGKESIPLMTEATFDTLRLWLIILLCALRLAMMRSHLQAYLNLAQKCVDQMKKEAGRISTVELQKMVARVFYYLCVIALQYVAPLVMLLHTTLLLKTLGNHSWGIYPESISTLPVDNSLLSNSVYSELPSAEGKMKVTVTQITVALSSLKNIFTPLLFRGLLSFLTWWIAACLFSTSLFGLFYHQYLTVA
Sequence of UniProt P61960 (P61960 whole entry, looked up): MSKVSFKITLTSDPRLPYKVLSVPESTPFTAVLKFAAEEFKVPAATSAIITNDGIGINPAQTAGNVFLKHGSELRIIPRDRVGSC

log2 fold change, inactive:
TMEM41A (UniProt Q96HV5) 0.042
VPS16 (UniProt Q9H269) -0.06
VPS72 isoform 2 (UniProt Q15906) 0.112
TRAPPC6B (UniProt Q86SZ2) -0.003
XPNPEP1 isoform 3 (UniProt Q9NQW7) -0.027
UGGT1 (UniProt Q9NYU2) -0.018
TUBA4A (UniProt P68366) -0.031
WDR46 (UniProt O15213) 0.01
UBE2J1 (UniProt Q9Y385) 0
VPS35L (UniProt Q7Z3J2) 0.011
WDCP (UniProt Q9H6R7) -0.024
TPP1 (UniProt O14773) -0.018
TRPT1 isoform 4 (UniProt Q86TN4) 0.051
WASHC3 (UniProt Q9Y3C0) 0.007
USO1 isoform 2 (UniProt O60763) -0.017
UBE2S (UniProt Q16763) -0.029
TRABD (UniProt Q9H4I3) 0.047
U2AF2 (UniProt P26368) 0.107
UNC119B (UniProt A6NIH7) -0.055
TMEM9 (UniProt Q9P0T7) -0.05
TMEM63B (UniProt Q5T3F8) 0.011
UCHL5 (UniProt Q9Y5K5) -0.023
WDR47 (UniProt O94967) 0.011
UBA6 0.014
TOMM5 isoform 2 (UniProt Q8N4H5) -0.033
TXNIP (UniProt Q9H3M7) -0.146
UQCR10 (UniProt Q9UDW1) -0.002
TMEM161B (UniProt Q8NDZ6) 0.016
UFM1 isoform 2 (UniProt P61960) 0.079
WDR46, A0A0G2JJL1 0.023
VDAC1 (UniProt C9JI87) -0.088
XPO5 (UniProt Q9HAV4) 0.001
TOP2A isoform 4 (UniProt P11388) 0.119
TP53BP1 isoform 2 (UniProt Q12888) 0.087
TOMM20 (UniProt Q15388) 0.069
USP15 (UniProt Q9Y4E8) 0.018
WARS1 (UniProt G3V5U1) 0.342
TMEM268 isoform 3 (UniProt Q5VZI3) -0.054
UFD1 isoform 1 (UniProt Q92890) -0.047
